One assay concerns the target T1, ELK3 (Homo sapiens, UniProt P41970 1-407).
T1 sequence: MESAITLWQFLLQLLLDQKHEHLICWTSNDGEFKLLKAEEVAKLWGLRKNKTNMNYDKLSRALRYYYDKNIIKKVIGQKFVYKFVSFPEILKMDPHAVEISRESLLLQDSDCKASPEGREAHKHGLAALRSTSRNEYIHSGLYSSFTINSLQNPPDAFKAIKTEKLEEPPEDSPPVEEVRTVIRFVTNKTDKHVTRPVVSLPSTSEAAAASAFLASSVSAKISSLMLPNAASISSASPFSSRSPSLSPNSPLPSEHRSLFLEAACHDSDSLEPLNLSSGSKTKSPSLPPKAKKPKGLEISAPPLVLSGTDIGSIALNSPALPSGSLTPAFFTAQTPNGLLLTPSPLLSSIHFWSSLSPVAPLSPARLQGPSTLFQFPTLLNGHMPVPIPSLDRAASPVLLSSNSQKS
Put plainly: DAPPL (digital affinity profiling via proximity ligation, sequencing); 10 mM Tris-HCl pH 7.5, 50 mM NaCl, 1 mM DTT, 4% glycerol, room temperature, 30 min; GST-TFs on glutathione beads, 16-mer random dsDNA library, 0.1% formaldehyde crosslink after washing; high values mean tight binding. The following applies: protein: recombinant; tags: N-terminal GST; dsDNA, one strand shown. The method, boiled down:
(§1)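 Yeast served to express human transcription factors as GST fusions, which were then captured on glutathione beads and labelled with DNA barcodes. Pooled with a tag-only sample, they were incubated with 200 nmole of a 16-mer random double-stranded DNA library for 30 min at room temperature in Tris/NaCl/DTT/glycerol buffer, washed, crosslinked with 0.1% formaldehyde, ligated by proximity, amplified by PCR and sequenced. Dividing each hexamer's read frequency for a factor by its frequency for the tag-only sample gives the binding signal.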
Regarding CAGTAT, the binding signal is 1.03 fold enrichment (6-mer frequency, TF over GST control).
The same measure, in the same setting: next, AAAGTC: 1.08 fold enrichment (6-mer frequency, TF over GST control); TCTGAG: 1.01 fold enrichment (6-mer frequency, TF over GST control); GCATAT: 1.04 fold enrichment (6-mer frequency, TF over GST control).
As to GTTGCC, the binding signal is 1 fold enrichment (6-mer frequency, TF over GST control).
Still for that read-out and setting: next, CCACCA: 1.03 fold enrichment (6-mer frequency, TF over GST control); TGAACG: 1.06 fold enrichment (6-mer frequency, TF over GST control); GCGTTA: 1.09 fold enrichment (6-mer frequency, TF over GST control).

Another assay concerns the target T2, FEV (Homo sapiens, UniProt Q99581 1-238).
T2 sequence: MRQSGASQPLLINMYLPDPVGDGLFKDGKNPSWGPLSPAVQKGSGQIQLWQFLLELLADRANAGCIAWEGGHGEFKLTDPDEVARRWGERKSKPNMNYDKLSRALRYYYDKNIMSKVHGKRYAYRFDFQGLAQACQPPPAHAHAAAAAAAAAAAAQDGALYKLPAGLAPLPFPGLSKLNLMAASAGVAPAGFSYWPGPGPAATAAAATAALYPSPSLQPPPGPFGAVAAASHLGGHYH
The assay is described as above. The following applies: protein: recombinant; tags: N-terminal GST; dsDNA, one strand shown. The method in brief:
as §1
Consider CGGTCC, for which the binding signal is 1.06 fold enrichment (6-mer frequency, TF over GST control).
The same measure, in the same setting: next, GGCAGC: 1.02 fold enrichment (6-mer frequency, TF over GST control); GTTGCC: 1.02 fold enrichment (6-mer frequency, TF over GST control).
Same read-out and setting: next, GCCACA: 1.06 fold enrichment (6-mer frequency, TF over GST control); CCACCA: 1.04 fold enrichment (6-mer frequency, TF over GST control).
Take TGGGAC: the binding signal is 1 fold enrichment (6-mer frequency, TF over GST control).

The target of the next assay is T3, ELK4 (Homo sapiens, UniProt P28324-2 1-405).
T3 sequence: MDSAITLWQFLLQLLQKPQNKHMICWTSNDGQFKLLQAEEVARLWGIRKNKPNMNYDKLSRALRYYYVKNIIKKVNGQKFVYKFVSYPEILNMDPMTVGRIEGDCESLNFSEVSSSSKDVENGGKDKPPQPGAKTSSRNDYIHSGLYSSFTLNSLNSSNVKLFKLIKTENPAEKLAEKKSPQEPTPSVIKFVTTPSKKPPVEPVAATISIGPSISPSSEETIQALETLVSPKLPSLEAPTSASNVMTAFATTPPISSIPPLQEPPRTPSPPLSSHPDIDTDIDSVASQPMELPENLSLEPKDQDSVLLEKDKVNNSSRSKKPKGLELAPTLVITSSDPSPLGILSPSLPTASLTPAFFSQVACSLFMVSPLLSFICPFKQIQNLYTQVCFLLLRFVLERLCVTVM
The assay is described as above. The following applies: protein: recombinant; tags: N-terminal GST; dsDNA, one strand shown. The method in brief:
as §1
With ACACAG, the binding signal was 1.12 fold enrichment (6-mer frequency, TF over GST control).
On the same count and under the same terms, next, GATCCG: 1 fold enrichment (6-mer frequency, TF over GST control); CGGTCC: 1.08 fold enrichment (6-mer frequency, TF over GST control); CAACGG: 1.01 fold enrichment (6-mer frequency, TF over GST control).
Regarding GGCTGC, the binding signal was 1 fold enrichment (6-mer frequency, TF over GST control).
The same measure, in the same setting: next, TCAGTA: 1.01 fold enrichment (6-mer frequency, TF over GST control).
As to ACGCGT, the binding signal was 1.1 fold enrichment (6-mer frequency, TF over GST control).
The same measure, in the same setting: next, CAAGCC: 1.07 fold enrichment (6-mer frequency, TF over GST control); CAGTAT: 1.06 fold enrichment (6-mer frequency, TF over GST control).
On the same count and under the same terms, next, GGCCTG: 1.08 fold enrichment (6-mer frequency, TF over GST control); GTGTTG: 1.06 fold enrichment (6-mer frequency, TF over GST control); CCATAG: 1.06 fold enrichment (6-mer frequency, TF over GST control).
Take AAAGTC: the binding signal was 1.08 fold enrichment (6-mer frequency, TF over GST control).
Still for that read-out and setting: next, TCTGAG: 1.08 fold enrichment (6-mer frequency, TF over GST control); GTGCAA: 1.05 fold enrichment (6-mer frequency, TF over GST control).
Still for that read-out and setting: next, GCATAT: 1.07 fold enrichment (6-mer frequency, TF over GST control).
In the case of GTTGCC, the binding signal was 1.07 fold enrichment (6-mer frequency, TF over GST control).
Regarding GACCAA, the binding signal was 1.01 fold enrichment (6-mer frequency, TF over GST control).
Take GTTGTG: the binding signal is 1.07 fold enrichment (6-mer frequency, TF over GST control).
As to GCGTCA, the binding signal was 1.01 fold enrichment (6-mer frequency, TF over GST control).
Regarding GCGCAC, the binding signal was 1.07 fold enrichment (6-mer frequency, TF over GST control).
On the same count and under the same terms, next, CCACCA: 1.14 fold enrichment (6-mer frequency, TF over GST control).
Same read-out and setting: next, GTGGTA: 1.02 fold enrichment (6-mer frequency, TF over GST control); TGAACG: 1.02 fold enrichment (6-mer frequency, TF over GST control).
Same read-out and setting: next, TGTTAG: 1.13 fold enrichment (6-mer frequency, TF over GST control); GTAACG: 1.03 fold enrichment (6-mer frequency, TF over GST control).
TGGGAC: the binding signal was 1.03 fold enrichment (6-mer frequency, TF over GST control).
GATACC: the binding signal was 1.01 fold enrichment (6-mer frequency, TF over GST control).
With GTCATT, the binding signal is 1.03 fold enrichment (6-mer frequency, TF over GST control).

These data come from paper PMC7862700, “An all-to-all approach to the identification of sequence-specific readers for epigenetic DNA modifications on cytosine”.
